Source: PubChem BioAssay
Shiga toxin inh = blocks Shiga toxin action in Vero cells; Vero cells, Shiga toxin protein synthesis inhibition reporter; inhibition, % at 38.7 µM; hit rate 9.2% among 290,000; AID 2315; in the data active = inhibition mostly above about 28%, no sharp cut-off; inactive = mostly below about 43%; note: 0% is about no effect
RE007 growth inh = less growth of the S. pombe RE007 Vpr strain. hit rate 0.21% among 360,000. Potency, µM (highest dose often 92.2 µM), for inactives: top-dose activity change, negative = less growth, hits mostly inhibitors. S. pombe RE007 Vpr strain, BacTiter-Glo ATP luminescence, 24 h; active = well fitted falling curve with a large enough effect; inconclusive = small, poorly fitted or top-dose-only effect; inactive = no such curve, though single readings can be large or run the other way; note: potency is the fitted concentration of half-maximal effect; % is set by controls: 0 for no effect and ±100 for the full control effect; nearly all actives have a fitted effect of over 50% in size
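Fission yeast RE007 carrying one integrated HIV-1 vpr copy, seeded at OD 0.01 in PMG+AL medium with 23 nL pinned compound. Grown 24 h at 30 degrees; viability read by BacTiter-Glo luminescence after 5 min.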
Tb PYK inh = inhibitors of Trypanosoma brucei pyruvate kinase. Q57TT1. TbPYK enzyme, Kinase-Glo Plus ATP luminescence, 45 min. Potency, µM (highest dose often 76.8 µM), without a hit: at the top dose activity, negative = inhibition, hits mostly inhibitors. hit rate 0.12% among 410,000. AID 624173; note: potency is the fitted concentration of half-maximal effect; % is set by controls: 0 for no effect and ±100 for the full control effect; nearly all actives have a fitted effect of over 50% in size
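Readout: single end-point luminescence (Kinase-Glo Plus, 10 min). Reaction conditions were TbPYK/substrate plus 130 uM ADP, 45 min at RT, pH 7.2 TEA buffer. No-enzyme wells served as controls, and data were normalized before concentration-response fitting.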
Giardia FBPA inh = inhibitors of Giardia lamblia fructose-1,6-bisphosphate aldolase | A8B2U2 | purified Giardia FBPA | Potency, µM (titrated, usually from 59.6 µM), inactives show top-dose activity, negative = inhibition, most hits filed as inhibitors | hit rate 0.71% among 290,000; note: potency is the fitted concentration of half-maximal effect; % is set by controls: 0 for no effect and ±100 for the full control effect; nearly all actives have a fitted effect of over 55% in size
Target sequence (A8B2U2 whole entry, looked up): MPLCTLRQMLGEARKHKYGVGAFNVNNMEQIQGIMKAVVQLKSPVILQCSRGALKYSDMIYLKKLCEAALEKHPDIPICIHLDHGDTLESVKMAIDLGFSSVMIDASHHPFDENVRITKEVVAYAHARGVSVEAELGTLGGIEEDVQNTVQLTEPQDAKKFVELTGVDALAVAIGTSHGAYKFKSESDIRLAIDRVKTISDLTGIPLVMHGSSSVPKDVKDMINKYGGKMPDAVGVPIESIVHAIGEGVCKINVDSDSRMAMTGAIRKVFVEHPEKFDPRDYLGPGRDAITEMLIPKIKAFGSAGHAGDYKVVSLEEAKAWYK
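40 nM FBPA preincubated 10 min at RT with compound (up to 57.5 uM final), then substrate plus GAPDH/TPI/NAD/arsenate coupling and diaphorase/resazurin added. Fluorescence read after 20 min at RT, 525/598 nm.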
LmPK inhibitor = LmPK (Leishmania mexicana) enzyme inhibition. purified LmPK, Kinase-Glo ATP luminescence, 1 h. hit rate 0.37% among 290,000. Q27686. Potency, µM (highest dose often 57.5 µM), inactives show top-dose activity change, negative = inhibition, most hits filed as inhibitors. AID 1721; note: potency is the fitted concentration of half-maximal effect; % is set by controls: 0 for no effect and ±100 for the full control effect
Target sequence (Q27686 whole entry, looked up): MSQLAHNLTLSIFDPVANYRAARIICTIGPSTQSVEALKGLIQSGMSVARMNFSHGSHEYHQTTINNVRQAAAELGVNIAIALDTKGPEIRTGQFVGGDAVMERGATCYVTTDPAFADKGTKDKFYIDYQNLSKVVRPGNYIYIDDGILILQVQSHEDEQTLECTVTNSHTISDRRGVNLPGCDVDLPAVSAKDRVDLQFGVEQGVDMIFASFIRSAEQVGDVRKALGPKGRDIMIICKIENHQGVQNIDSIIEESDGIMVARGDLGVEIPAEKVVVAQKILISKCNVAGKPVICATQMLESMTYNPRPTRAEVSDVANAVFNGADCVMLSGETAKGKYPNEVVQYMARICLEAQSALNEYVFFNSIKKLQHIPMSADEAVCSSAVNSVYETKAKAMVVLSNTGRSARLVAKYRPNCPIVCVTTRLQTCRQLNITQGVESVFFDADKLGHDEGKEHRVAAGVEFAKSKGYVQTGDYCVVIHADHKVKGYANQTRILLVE
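Screened at intermediate enzyme activity to detect both inhibitors and activators: LmPK at 0.1 nM, with a 0.5 nM enzyme column as activation reference. PEP 0.5 mM, ADP 0.1 mM; ATP detected by luminescence after 1 h.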
CHX counter = counter-screen hit for Shiga toxin inhibitors, cycloheximide; cell reporter, cycloheximide protein synthesis inhibition counterscreen; max response, %; hit rate 12% among 300,000; in the data active = max response mostly above about 13%, no sharp cut-off; inactive = mostly below about 14%; note: read at 38.3 µM for the half of the compounds with a filed dose; 0% is about no effect
The depositor's hits bear a star; ? = inconclusive; · = no result given. The sample as a whole holds a higher share of hits than the screen did. Unless noted, calls come from the whole dose curve; as a rule, active = well fitted curve in the direction sought with a large enough effect; inconclusive = small, poorly fitted or top-dose-only effect, or another doubt; inactive = no such curve, though single readings can be large; an effect the other way counts as inactive or inconclusive.

SMILES | Shiga toxin inh | RE007 growth inh | Tb PYK inh | Giardia FBPA inh | LmPK inhibitor | CHX counter
Cc1ccc(C(=O)NC(C)C2CC3CCC2C3)c(C)c1 (stereo not given) | 90.0* | 26.4% | -1.3% | -9.4% | 1.2% | 13.2
CCOC(=O)c1cnc(Nc2ccccc2)nc1C(F)(F)F | 92.0* | -24.3% | 0.0% | -3.2% | 5.4% | 35.9*
O=c1c(-c2cccs2)nc2cnc(N3CCNCC3)nc2n1CCc1ccccc1 | · | · | · | 2.7% | · | ·
Cc1ccccc1C(=O)Nc1ccccc1-c1nnn(CC(=O)Nc2ccc3c(c2)OCCO3)n1 | 41.4 | -8.4% | -3.3% | 5.1% | 8.1% | 38.3*
O=C(COc1ccccc1)Nc1ccc2[nH]ncc2c1 | -3.1 | 4.7% | 2.1% | 8.5% | 2.1% | -1.3
COc1ccc(/C=N/NC(=O)Nc2nonc2N)cc1 | 75.1* | 4.9% | -5.0% | 0.6% | 5.0% | 47.9*
Cn1c(CNC(=O)CCNC(=O)c2ccc(F)c(F)c2)cc(=O)n(C)c1=O | -7.7 | 8.6% | -12.5% | 18.5% | -0.7% | 7.2
Cc1ccnc(SCc2cn3c(C)cc(C)nc3n2)n1 | -10.6 | -10.9% | -4.3% | -14.8% | 9.3% | -2.5
Cc1cccc(NC(=O)CCS(=O)(=O)c2ccc3c(c2)n(C)c(=O)c(=O)n3C)c1C | · | · | 3.6% | · | · | ·
Cc1onc(-c2ccccc2)c1-c1csc(N/N=C/c2ccccc2)n1 | 17.9 | 18.8% | -3.5% | -9.5% | 0.8% | 1.7
CN(Cc1ccccc1)C(=O)c1ccc([N+](=O)[O-])o1 | 42.4* | -14.9% | 5.0% | -3.9% | 3.0% | 19.2*
Cc1ccc2c(c1)OC(c1ccc3c(c1)OCCO3)CC2=O (stereo not given) | 67.0* | 30.5% | -1.2% | 14.0% | -2.2% | 29.1*
COc1cccc(NC(=S)NCc2cccs2)c1 | 42.8* | -19.2% | 0.5% | -2.1% | 2.1% | 3.2
O=C(Nc1nccs1)c1ccc(Cl)s1 | 67.5 | -11.6% | -2.5% | -6.3% | 6.4% | 19.5*
COc1cccc2oc(-c3ccccc3)cc(=O)c12 | 32.9* | · | · | -6.4% | · | 29.2*
c1ccc(-c2noc(CCC3CCCC3)n2)cc1 | 3.6 | -16.3% | -17.8% | -0.2% | 5.5% | 19.6*
CC(=NCCCN(C)C)C1=C(O)c2ccccc2C1=O | 84.4 | 14.4% | 0.6% | 1.4% | 6.2% | 30.5
O=C(Nc1ccc2[nH]ncc2c1)c1ccc(F)cc1 | 55.4* | 2.9% | -2.7% | -0.5% | -8.0% | 19.2*
COc1cccc(C(=O)n2c(SC)nc3cc4c(cc32)OCCO4)c1 | 40.4 | 33.2% | 1.6% | -4.2% | -9.4% | 17.1*
Fc1ccc(C2=CC(c3ccco3)n3nnnc3N2)cc1 (stereo not given) | 47.4* | -1.6% | -4.5% | 0.2% | 4.6% | 39.3*
CCOc1ccc(Nc2nc(N)c([N+](=O)[O-])c(NCc3ccccc3)n2)cc1 | 33.6 | -6.8% | -1.9% | -6.4% | 1.9% | 18.9*
Cc1cccc(NC(=O)c2sc3nc4c(cc3c2N)CN(C(C)C)CC4)c1 | · | · | -13.8% | · | · | ·
Cc1csc(SCc2nnc(-c3ccc(Cl)cc3)o2)n1 | 91.5* | 4.7% | -2.4% | -9.3% | 5.4% | 31.8*
COc1ccc(CNC(=O)OC2CC3CC2[C@H]2CCCCN2C3=O)cc1 (stereo not given in full) | · | 1.6% | -1.6% | · | · | ·
COc1ccc(C(=O)/C=C/Nc2ccc(S(=O)(=O)Nc3nc(C)cc(C)n3)cc2)c(OC)c1 | 44.2 | -1.3% | 1.1% | 4.7% | 9.7% | 1.3
SMILES | Shiga toxin inh | RE007 growth inh | Tb PYK inh | Giardia FBPA inh | LmPK inhibitor | CHX counter
CCc1nnc(NS(=O)(=O)c2ccc(NCc3cc(Br)ccc3O)cc2)s1 | -6.1 | 30.8% | -5.8% | · | -6.4% | 1.4
Cc1ccc(NC2Sc3ccccc3NC2=O)cc1Cl (stereo not given) | 25.7 | 3.8% | -2.3% | -5.6% | 5.6% | 13.1*
Cc1ccc(C(=O)O)cc1-c1ccc(/C=C2/NC(=O)N(c3ccccc3)C2=O)o1 | 113.8 | 3.0% | ? | ? | 9.4% | 19.4
N#CCCn1c(=O)c(-c2ccc(F)cc2)nc2cnc(N3CCOCC3)nc21 | · | · | · | 5.6% | · | ·
O=C(/C=C/c1ccc(-c2ccccc2)o1)c1ccccc1 | 71.8* | -1.1% | -0.9% | -25.2% | -20.2% | 74.3*
Cc1c(CC(=O)N2CCC(O)CC2)c(=O)oc2cc3c(cc12)CCC1(CCCCC1)O3 | · | -1.3% | -1.8% | · | · | ·
COc1ccc(-c2noc(CNC(=O)COc3cccc(C)c3C)n2)cc1 | · | · | 3.3% | · | · | ·
Cc1ccc(CN2CCSc3ccc(C(=O)N4CCN(c5ccc(Cl)cc5)CC4)cc32)cc1 | · | · | -5.5% | · | · | ·
COc1cc([N+](=O)[O-])ccc1NC(=S)NNC(=O)CCC(=O)Nc1ccccc1Cl | 28.3* | 2.4% | -21.6% | · | -10.4% | 32.6*
CCc1nnc(SC(CC)C(=O)Nc2cccc(OC)c2)c2cc3oc(C)cc3n12 (stereo not given) | · | · | 2.2% | · | · | ·
Cc1cccc(NC(=O)c2ccc(OCC3CCCO3)cc2)c1C (stereo not given) | 44.5* | · | -10.7% | 3.7% | -6.0% | 29.6*
Brc1ccc(C2=Nn3c(Cn4nnc5ccccc54)nnc3SC2)cc1 | -6.1 | 16.0% | -21.4% | -8.2% | 2.2% | -1.9
COc1ccc(N(Cc2cccs2)C(=O)COc2cc(C)c(Cl)c(C)c2)cc1 | · | · | 2.4% | · | · | ·
O=C(CNS(=O)(=O)c1ccc2ccccc2c1)OCC(=O)c1ccc(Br)s1 | 15.4 | -12.4% | 28.0% | -0.5% | 3.8% | -0.6
O=C(O)Cc1csc(Nc2cccc(Cl)c2)n1 | 47.0 | · | ? | 3.3% | -3.0% | 15.6*
CC(=O)Nc1ccc(/C(C)=N/NC(=O)c2ccccc2Cl)cc1 | 50.1* | -17.9% | 7.8% | -0.4% | -2.4% | 29.1*
O=c1cnn(-c2ccccc2)c(-c2ccccc2)c1 | 62.4* | 12.6% | 0.8% | 2.9% | -1.5% | 22.9*
OC(COc1ccc2c(c1)CCC2)Cn1cnc2ccccc21 (stereo not given) | 74.2* | -24.2% | 6.8% | -8.2% | -4.6% | 22.7
O=C(NCc1ccccn1)c1cc(-c2ccccc2)nc2ccccc12 | -9.7 | 20.5% | -3.6% | 4.6% | -3.4% | -1.8
COc1ccc(NC(=O)C(c2ccc(C#N)cc2)n2c(=O)c(-c3cc4ccccc4[nH]3)nc3ccccc32)cc1 (stereo not given) | · | 1.2% | · | · | · | ·
COc1ccc(N=C2NC(=O)/C(=C/c3ccco3)S2)cc1 | 36.3 | 0.4% | -3.7% | -5.1% | 1.8% | 35.6*
COc1cccc(C(=O)NC2CCCC2)c1 | 43.2 | -0.1% | 16.6% | -0.3% | -1.7% | 7.4
O=C(CSc1nnc(SCc2cccc3ccccc23)s1)c1ccc2c(c1)OCO2 | -6.7 | 9.1% | -14.7% | 5.8% | 5.3% | 13.7*
O=C(Nc1ccccc1F)c1cnccn1 | 53.0* | 0.0% | -2.3% | 4.9% | -4.0% | 17.5*
CCN1C(=O)c2ccc(C(=O)Nc3nccs3)cc2C1=O | 31.1* | -22.5% | 2.4% | -6.3% | -2.4% | 11.5*
COc1ccc(C2C(C(N)=O)=C(C)Nc3ncnn32)cc1 (stereo not given) | 37.8 | -5.4% | 1.1% | 3.2% | -2.6% | 22.2*
COc1ccc(N(C(=O)/C=C/c2ccccc2)C2=CC3CCC(C2)N3C)cc1 (stereo not given) | -22.2 | 5.7% | 3.6% | -4.1% | 2.2% | -1.9
CCn1c(=O)c2cc(C(=O)NCCCN3CCN(C)CC3)sc2c2ccccc21 | · | · | 5.9% | · | · | ·
CCOC(=O)c1cnc(-c2ccccc2)nc1C(F)(F)F | 73.7* | -7.9% | 2.8% | 3.7% | -1.2% | 51.9*
